Measured values: PubChem BioAssay (NCATS)
Values joined by “and” are separate entries in the source; they are usually repeats but may differ in a detail not shown here. Identical values can stand only once. Records with an inconclusive call do not appear. Entries that show only a call come without a potency. Active and inactive are the calls of the source. Calls follow the shape of the dose curve; as a rule, active = well fitted inhibition curve with a large enough effect; inconclusive = small, poorly fitted or top-dose-only effect; inactive = flat fitted curve, though single readings scatter.

These molecules were tested against Voltage-gated inwardly rectifying potassium channel KCNH2 (Homo sapiens) (UniProt Q12809) (assay: qHTS Assay for Small Molecule Inhibitors of the Human hERG Channel Activity (AID 588834;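 also: lower thallium flux fluorescence means stronger hERG block; nearly all actives have a fitted effect of over 50% in size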)). Conditions: U2OS BacMam hERG, FluxOR thallium flux fluorescence; series mostly up to 46.1 µM.
From the text: NIH Chemical Genomics Center [NCGC]
National Institutes of Environmental Health Sciences [NIEHS]
National Toxicology Program [NTP]
We have developed a 1536-well cell-based assay for quantitative high throughput screening (qHTS) to determine in vitro hERG channel blockage as a measure of cardio toxicity with small molecules. This particular assay uses the U2OS cell line which is derived from human osteosarcoma.
NCGC Assay Protocol Summary:
HERG assay (FluxORTM thallium flux assay) was initially developed by Invitrogen/Molecular Probes, and then miniaturized into 1536-well plate in a homogeneous format by NCGC. This assay measures the activity of potassium channel using thallium dye (FluxOR) flux as surrogate measurement for potassium into the cells with a FDSS-7000 kinetic plate reader (Hamamatsu Corp., Hamamatsu City, Japan). The hERG ion channel is transduced into mammalian cells (U2OS) using a baculovirus (Bacmam) construct harboring the hERG K+ ion channel. So far we screened LOPAC1280 library (Sigma), the NTP collection of 1408 compounds, and the NCGC Pharmaceutical Collection (NPC), in which many well defined HERG blockers are present. The rank order potencies of many of these compounds are similar to that of other HERG assays (membrane potential, Rb+ flux, patch clamp, etc). This quick and homogeneous assay is also found to be sensitive, specific, and robust.
Using the FluxORTM thallium flux assay, the activity of potassium channel using thallium dye (FluxOR) flux as surrogate measurement for potassium into the cells was measured in the U2OS cell line transduced with hERG K+ ion channel using a baculovirus (Bacmam) using Opti-MEM medium (Invitrogen) containing 2% fetal calf serum (FCS, HyCone) following loading buffer addition, compound treatment for around 10 minutes and finally adding stimulation buffer. The assay was performed in black clear Kalypsys 1536-well plates. In the screen, Astemizole was used as positive controls. Library compounds were measured for their ability to cause hERG channel blockage in the cell line, as reflected by a decrease in fluorescence intensity, in a concentration-dependent manner. […] AC50 values were determined from concentration-response data modeled with the standard Hill equation.
qHTS protocol for hERG-U2OS cellular assay
[Step] [Parameter] [Value] [Description]
1. Day 1: Replace medium in 70-80% confluent T225 flask with 2.5 mL of hERG-BacMam virus plus 12.5 mL of phosphate buffered saline (PBS) (corresponding roughly to a multiplicity of infection ratio of 100 virus particles/cell)
2. Incubation: 4 hrs @ room Temperature in Dark
3. Reagent; Remove virus; wash once with 25 ml DPBS
4. Reagent; 35 ml culture medium
5. Incubation; 37 °C overnight
6. Day2: Reagent; 3 uL; 2000 U2OS cells/well
7. Time; 4 hr; 37 °C incubation
8. Loading buffer; 1 uL; 0.7X;
9. Incubation: 1hr @ RT in Dark.
12. Time; 10min; 37 °C incubation
13. Read fluorescence Intensity on FDSS for 10 Sec with 1 sec interval
14. Reagent; 1 uL; stimulation buffer
15. Read fluorescence Intensity on FDSS for 2 min with 1 sec interval
16. Detection; Fluorescence Intensity; FDSS
Potency is read from the fitted curve at half-maximal effect.

Chain of Voltage-gated inwardly rectifying potassium channel KCNH2 (Homo sapiens) (Q12809 whole entry, looked up): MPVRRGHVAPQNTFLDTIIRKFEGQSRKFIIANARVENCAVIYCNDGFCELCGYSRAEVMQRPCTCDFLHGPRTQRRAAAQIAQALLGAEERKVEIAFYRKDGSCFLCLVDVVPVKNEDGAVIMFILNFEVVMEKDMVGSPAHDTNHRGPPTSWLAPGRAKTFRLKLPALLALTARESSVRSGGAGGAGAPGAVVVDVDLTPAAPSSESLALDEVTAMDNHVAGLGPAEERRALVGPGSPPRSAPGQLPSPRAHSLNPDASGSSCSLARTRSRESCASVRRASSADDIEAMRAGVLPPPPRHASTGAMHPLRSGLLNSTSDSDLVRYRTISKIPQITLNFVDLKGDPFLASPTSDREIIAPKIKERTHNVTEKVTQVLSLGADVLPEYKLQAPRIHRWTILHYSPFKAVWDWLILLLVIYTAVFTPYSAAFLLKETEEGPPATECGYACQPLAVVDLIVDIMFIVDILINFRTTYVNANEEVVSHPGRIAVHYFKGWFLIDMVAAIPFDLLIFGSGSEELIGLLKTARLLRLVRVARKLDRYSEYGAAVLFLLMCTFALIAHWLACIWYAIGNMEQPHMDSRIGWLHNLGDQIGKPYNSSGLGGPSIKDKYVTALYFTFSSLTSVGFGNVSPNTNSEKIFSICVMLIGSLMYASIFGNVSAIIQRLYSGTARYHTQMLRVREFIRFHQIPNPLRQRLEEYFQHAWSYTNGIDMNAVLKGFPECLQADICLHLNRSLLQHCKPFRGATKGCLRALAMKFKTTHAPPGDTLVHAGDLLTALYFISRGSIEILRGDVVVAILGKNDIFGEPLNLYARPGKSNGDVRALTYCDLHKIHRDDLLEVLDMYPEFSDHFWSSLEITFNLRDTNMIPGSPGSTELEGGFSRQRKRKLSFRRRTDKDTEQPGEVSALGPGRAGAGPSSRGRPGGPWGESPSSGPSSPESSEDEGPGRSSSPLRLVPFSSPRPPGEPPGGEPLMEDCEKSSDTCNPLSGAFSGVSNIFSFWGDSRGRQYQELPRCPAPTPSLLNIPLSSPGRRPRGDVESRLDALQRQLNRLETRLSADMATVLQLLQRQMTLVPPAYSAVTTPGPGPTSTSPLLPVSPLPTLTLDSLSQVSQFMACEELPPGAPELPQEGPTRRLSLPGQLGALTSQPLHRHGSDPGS

Row | SMILES | Potency
1 | CCCCCC=CCC=CCCCCCCCC(=O)OCC | inactive
2 | CCN(CC)CCNC(=O)COc1ccc(Cl)cc1 | 14.1 µM (active)
3 | O=C(COc1ccc(Cl)cc1)N1CCN(Cc2ccc3c(c2)OCO3)CC1 | 15.8 µM (active)
4 | CCCC1O[C@@H]2C[C@H]3[C@@H]4CCC5=CC(=O)C=C[C@]5(C)[C@H]4[C@@H](O)C[C@]3(C)[C@]2(C(=O)CO)O1 (stereo not given in full) | inactive
5 | O=C1OC(c2ccc(O)cc2)(c2ccc(O)cc2)c2ccccc21 | 15.8 µM (active)
6 | N[C@@H](Cc1cnc[nH]1)C(=O)O | inactive
7 | C/C=C/c1ccc(OC)cc1 | inactive
8 | Cc1c(N(C)CS(=O)(=O)O)c(=O)n(-c2ccccc2)n1C | inactive
9 | CCN1CCN(c2cc3c(cc2F)c(=O)c(C(=O)O)cn3C2CC2)CC1 | inactive
10 | COC(=O)[C@@H]1CC2=CC(=O)CC[C@]2(C)[C@@]23O[C@@H]2C[C@@]2(C)[C@@H](CC[C@@]24CCC(=O)O4)[C@H]13 | inactive
11 | C=C(CC)C(=O)c1ccc(OCC(=O)O)c(Cl)c1Cl | inactive
12 | CCCCCCc1ccc(O)cc1O | inactive
13 | CC(=O)N/N=C/c1ccc([N+](=O)[O-])o1 | inactive
14 | C[C@]12CC[C@@H]3c4ccc(O)cc4CC[C@H]3[C@@H]1C[C@@H](O)[C@@H]2O | inactive
15 | CC(=O)OCC(=O)[C@@]1(O)CC[C@H]2[C@@H]3CCC4=CC(=O)C=C[C@]4(C)[C@H]3[C@@H](O)C[C@@]21C | inactive
16 | O=c1c(-c2ccccc2)c1-c1ccccc1 | inactive
17 | OC[C@@H](O)[C@@H](O[C@@H]1O[C@H](CO)[C@H](O)[C@H](O)[C@H]1O)[C@H](O)[C@@H](O)CO | inactive
18 | Nc1ccc(C(=O)O)cc1 | inactive
19 | CC[N+](CC)(CCNC(=O)C(=O)NCC[N+](CC)(CC)Cc1ccccc1Cl)Cc1ccccc1Cl | inactive
20 | CCCn1c(=O)[nH]c(=O)c2[nH]cnc21 | inactive

Row | SMILES | Potency
21 | Cc1cc(O)c(C(C)C)cc1Cl | inactive
22 | c1ccc(-c2ccc(C(c3ccccc3)n3ccnc3)cc2)cc1 (stereo not given) | 12.6 µM (active)
23 | Cc1ncc(CSSCc2cnc(C)c(O)c2CO)c(CO)c1O | inactive
24 | CC[C@@H](CO)NCCN[C@@H](CC)CO | inactive
25 | C[N+]1(CCCCC[N+]2(C)CCCC2)CCCC1 | inactive
26 | O=C(OCCOCCO)c1ccccc1Nc1cccc(C(F)(F)F)c1 | inactive
27 | Nc1nc2ncc(CNc3ccc(C(=O)N[C@@H](CCC(=O)O)C(=O)O)cc3)nc2c(=O)[nH]1 | inactive
28 | O=C(O)CCCCC(=O)O | inactive
29 | CC1(C)O[C@@H]2[C@@H](CO[C@@]3(COS(N)(=O)=O)OC(C)(C)O[C@@H]23)O1 | inactive
30 | CCOc1ccc2nc3cc(N)ccc3c(N)c2c1 | inactive
31 | N[C@@H](CCC(=O)N[C@@H](CS)C(=O)NCC(=O)O)C(=O)O | inactive
32 | c1ccc(CNCCNCc2ccccc2)cc1 | inactive
33 | CN1CCCC(CC2c3ccccc3Sc3ccccc32)C1 (stereo not given) | 4.47 µM (active)
34 | CCCCC(=O)O[C@]1(C(=O)CO)CC[C@H]2[C@@H]3CCC4=CC(=O)CC[C@]4(C)[C@H]3[C@@H](O)C[C@@]21C | inactive
35 | CC(C)C[C@H]1C(=O)N2CCC[C@H]2[C@]2(O)O[C@](NC(=O)[C@@H]3C=C4c5cccc6[nH]c(Br)c(c56)C[C@H]4N(C)C3)(C(C)C)C(=O)N12 | inactive
36 | CN1C2CCC1CC(OC(=O)c1c[nH]c3ccccc13)C2 (stereo not given) | 11.2 µM (active) and 5.62 µM (active)
37 | C[C@]12CCC(=O)C=C1CC[C@H]1[C@@H]3CC[C@](O)(C(=O)CO)[C@@]3(C)C[C@H](O)[C@@]12F | inactive
38 | Cc1c(C)n(CCN(C)C)c2ccc(C(=O)OCCN(C)C)cc12 | inactive
39 | C[C@@H]1CN(CCCn2c3ccccc3c3ccccc32)C[C@H](C)N1 | 10 µM (active)
40 | CN(C/C=C/c1ccccc1)Cc1cccc2ccccc12 | 10 µM (active)
